Assay outcomes: PubChem, National Center for Advancing Translational Sciences (NCATS)
HCMV antiviral: inhibitors of human cytomegalovirus; activity change, negative = inhibition, % at 57.5 µM; 4.5% of 410,000 active; HFF cells, HCMV-luciferase reporter, 72 h; stronger effect = lower value; in the data active = activity change below about -60%; inconclusive = no clear call, values can overlap the other calls; inactive = above about -39%
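Cell-based, HFFs, 1000 cells/well, 16 h 37C; cpds in DMSO + HCMV-luc, MOI 1 PFU/cell; 72 h 37C; OneGlo luminescence after 5 min RT; norm. to buffer vs Salinomycin 10uM.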
Marburg entry inh: blocks Marburg virus binding to or entry into cells | Marburg virus pseudotyped entry inhibition, cell reporter | Potency, µM (top dose mostly 37.8 µM), for inactives: at the highest dose activity change, negative = inhibition, hits mostly inhibitors | 1.8% of 300,000 active | AID 540276; calls by dose curve; tested in HEK293 cells; note: potency is the fitted concentration of half-maximal effect
FMDV antiviral: blocks foot and mouth disease virus; FMDV antiviral cell-based qHTS; Potency, µM (top dose mostly 57.9 µM), inactives show at the highest dose activity change, negative = inhibition, most hits filed as inhibitors; 1.2% of 410,000 active; AID 1159524; calls by dose curve; tested in HEK293T cells; note: read-out not given here; potency is the fitted concentration of half-maximal effect; nearly all actives have a fitted effect of over 45% in size
LASV entry inh: blocks Lassa virus binding to or entry into cells. 1.2% of 300,000 active. Potency, µM (highest dose often 37.9 µM), for inactives: top-dose activity change, negative = inhibition, hits mostly inhibitors. AID 540256. Lassa virus pseudotype entry inhibition, cell reporter; calls by dose curve; tested in HEK293 cells; note: potency is the fitted concentration of half-maximal effect; nearly all actives have a fitted effect of over 50% in size
* hit, by the source's call; ? = inconclusive; . = no result given; + = active, no number; [ ] = another dose, or the depositor's remark. Only some compounds are listed: those with a hit (about 6.2% of all), similar ones and a draw of the others. % is set by controls: 0 for no effect and ±100 for the full control effect.

SMILES	HCMV antiviral	Marburg entry inh	FMDV antiviral	LASV entry inh
C=CCN1C(=O)/C(=C2/Sc3ccc(OC)cc3N2C)SC1=Nc1ccccc1	-6	?	-7%	?
COc1ccccc1C(NC(=O)C1CCCCC1)c1c(O)ccc2ccccc12 (stereo unspecified)	-102*	?	-11%	5%
CC1(C(=O)NCc2ccccc2)CN(S(C)(=O)=O)CC(=O)N1CCc1ccccc1F (stereo unspecified)	-9	.	1%	.
CNC(=S)NCc1ccc2[nH]c3c(c2c1)CCCC3	-67*	.	2%	.
CC1=CC[C@@H](COc2ccccc2)O[C@@]2(C1)C(=O)N(Cc1ccc(F)cc1)c1cccc(Br)c12	.	-10%[14.2 µM]	.	.
Cc1ccc(NC(=O)CN(C)S(=O)(=O)c2ccc3nc(C)sc3c2)c(C)c1	?	-20%[46.1 µM]	19%	-6%[46.1 µM]
CC1(C)Cc2c(c(N3CCOCC3)nc3snc(Br)c23)CO1	24	-12%	11%	-17%
Cc1cc(C)cc(NC(=O)Cn2c(=O)n(-c3ccc(C)c(C)c3)c(=O)c3oc4ccccc4c32)c1	-10	.	1%	-2%[46.1 µM]
O=C(Nc1nc2cc3c(cc2s1)OCCO3)C1=COCCO1	+	.	4µM*	.
CCOC(=O)c1c(NC(=O)COC(=O)c2nc(Cl)ccc2Cl)sc2c1CCC2	-61*	-12%	-9%	13%
Cc1cc(Oc2ccc(C(C)(C)C)cc2)nc(N2CCOCC2)n1	3	-23%	?	5µM*
Cc1ccc(F)cc1NC(=O)N1CCN(c2ccnc3cc(Cl)ccc23)CC1	-69*	.	?	.
COc1ccc(C2c3[nH]c4ccccc4c3CCN2Cc2cccn2-c2ncccn2)cc1C (stereo unspecified)	-99*	7.1µM*	-2%	?
Cc1cc(C)n2nc(SCC(=O)N3CC(C)CC(C)C3)nc2n1 (stereo unspecified)	-65*	5%	-15%	-6%
O=C(CCN1C(=O)C2CCCCC2C1=O)Nc1nc2c(F)cc(F)cc2s1 (stereo unspecified)	11	.	73%	.
COc1ccc(NC(=S)N(CCCN2CCN(C)CC2)Cc2cccs2)cc1	?	?	9%	?
COc1ccc(/C=C/C(=O)Nc2ccccc2C(=O)O)cc1	-3	1.6µM*	-23%	?
CCCCOC(=O)c1cccc(NC(=O)CCC(=O)O)c1	21	3%	10%	23%
Cc1onc(-c2c(Cl)cccc2Cl)c1C(=O)N/N=C(\N)COc1ccc(Cl)cc1	-78*	?	?	-2%
Cc1ccc2cc(C3CC(c4cccs4)=NN3S(C)(=O)=O)c(Cl)nc2c1 (stereo unspecified)	?	.	41%	.
COc1ccc(NC(=S)Nc2ncccc2C)c(OC)c1	-63*	-29%	.	-39%
O=C1CCCN2N=C(SCC(=O)Nc3ccccc3C(F)(F)F)SC2=N1	72	11%	-14%	0%
O=C(Nc1ccccc1)N1CC[C@@]2(CCCN(C(=O)c3csnn3)C2)C1	.	.	-8%	.
COC(=O)Cc1ccc(NC(=O)c2ccc(C(C)(C)C)cc2)cc1	-93*	?	10µM*	6.5µM*
O=C(Nc1ncc(Cc2ccccc2)s1)c1cccs1	69	?	-6%	?
SMILES	HCMV antiviral	Marburg entry inh	FMDV antiviral	LASV entry inh
CC(=O)N1CCN(c2ccccc2NC(=O)COc2ccc(Cl)cc2Cl)CC1	3	?	-12%	-11%
Cc1ccc(-n2ncc3c(N4CCN(Cc5ccccc5)CC4)ncnc32)cc1C	?	.	14µM*	?
CCn1ccc(=N)cc1	19	4%[46.1 µM]	-14%	-10%
CCCSC1=NC2(CCN(C(=O)NC3CCCCC3)CC2)N=C1c1ccc(C)cc1	0	.	4%	7%[46.1 µM]
CC1=C(C(=O)OC2CCCCCCC2)C(c2ccc(O)cc2)NC(=O)N1 (stereo unspecified)	-38	0%	.	2.6µM*
CCOc1ccc(OCC)c(NC(=O)CSc2nc3c(c(=O)n(C)c(=O)n3C)n2C(C)C)c1	-63*	?	.	?
Nc1ccn(C2OC(COP(=O)(O)O)C(O)C2O)c(=O)n1 (stereo unspecified)	-97*	?	-17%	-15%[46.1 µM]
CCc1ccc(N/C(SCc2cccc(F)c2)=C(/C#N)C(=O)NCc2ccco2)cc1	5	21µM*	-6%	?
COc1ccc(OC)c(C(=O)NC2CC(C)(C)Cc3c2cnn3-c2ccccc2)c1 (stereo unspecified)	-77*	.	?	.
COc1ccc(-c2csc3nc(-c4ccccc4OC)oc(=O)c23)cc1	-69*	?	?	-4%[46.1 µM]
CCc1ccc(-c2cn3c(n2)SCC3)cc1	83	?	-22%	-15%[46.1 µM]
COc1cccc(-n2c(-c3ccco3)nc3c(cnn3-c3ccc(Cl)cc3)c2=O)c1	-67*	-28%[46.1 µM]	?	?
Cc1cc(NC(=O)CSCC(=O)Nc2ccccc2Oc2ccccc2)no1	-37	2.8µM*	?	?
Cc1ccc(S(=O)(=O)N2CCCc3cc(NS(=O)(=O)c4cccc(Cl)c4)ccc32)cc1	-40	.	?	?
CCC(=O)N1CCN(c2ccc(NC(=O)c3cc4ccccc4o3)cc2Cl)CC1	-104*	11µM*	8.9µM*	?
Cc1csc2c(N3CCN(C(=O)c4ccc(C(C)(C)C)cc4)CC3)ncnc12	-63*	.	-21%	.
Cc1ccc(/C=C(\C#N)c2nc(-c3cc4c(ccc5ccccc54)oc3=O)cs2)cc1	9	.	-10%	4%[46.1 µM]
C[C@H]1COc2cccc(NCCO)c2S(=O)(=O)N1	3	.	.	6%[46.1 µM]
O=C(Nc1ccc(F)c(F)c1)c1ccc(F)c(S(=O)(=O)N2CCOCC2)c1	.	0%	.	.
FC(F)(F)c1cccc(/C=N/NC(=S)NC2CCCCC2)c1	-95*	?	6%	?
CCOC(=O)c1c(-c2ccccc2)oc2ccc(NS(=O)(=O)c3ccc(C)cc3C)cc12	29	?	52%	-15%[46.1 µM]
COc1cccc(OC)c1OCC(=O)Nc1ccc(S(=O)(=O)N2CCCC2)cc1	-25	.	25µM*	.
C=CCn1c(C)cc(C(=O)COc2ccc(C)nc2[N+](=O)[O-])c1C	-92*	?	?	?
